Measurements from PubChem BioAssay (NCATS).
Records with an inconclusive call do not appear. Entries that show only a call come without a potency. Activity calls are given as the source filed them. The call rests on the fitted dose curve; in most records, active means well fitted inhibition curve with a large enough effect; inconclusive means small, poorly fitted or top-dose-only effect; inactive means no such curve, though single readings can be large or run the other way.

Molecular target: Retinaldehyde dehydrogenase 3 (Homo sapiens) (UniProt P47895)
Experiment: qHTS for Inhibitors of the Aldehyde Dehydrogenase Family (ALDH1A3) Primary screen (AID 2061315)
Settings: ALDH inhibition qHTS; series mostly up to 56 µM

Row | SMILES | Potency
1 | Cc1ccc(OCCn2c(CCNC(=O)NC3CCCCC3)nc3ccccc32)cc1 | inactive
2 | Cc1ccc(NS(=O)(=O)c2cc3c(cc2Cl)NC(=O)CO3)cc1Cl | inactive
3 | O=C1CCc2cc(S(=O)(=O)Nc3ccc(F)c(Cl)c3)ccc2N1 | inactive
4 | COc1cccc(NC(=S)N2CCN(c3cc(C(F)(F)F)cc(C(F)(F)F)c3)CC2)n1 | inactive
5 | CC(C)(C)OC(=O)NCCCNc1ncnc2ccc(-c3ccc4c(c3)OCO4)cc12 | inactive
6 | Cc1cnc(N2CCC(C(N)=O)CC2)nc1-c1cccc(N(C)C)c1 | inactive
7 | Cc1ccc(NS(=O)(=O)c2ccc3ccccc3c2)cc1C | inactive
8 | CNc1oc(-c2ccc(-c3ccccc3)cc2)nc1C#N | inactive
9 | Cc1cc(N[S+](=O)([O-])c2ccc(NC(=O)Cc3ccc4c(c3)CCO4)cc2)no1 | inactive
10 | O=C(Nc1ccc(-c2nc3ccccc3[nH]2)cc1)c1ccc2ncccc2c1 | inactive
11 | N#CN/C(=N\c1nnc(-c2ccncc2)s1)Nc1ccc(F)c(C(F)(F)F)c1 | inactive
12 | Cc1csc(CNc2ncnc3ccc(-c4ccoc4)cc23)c1 | inactive
13 | O=C(O)c1ccncc1Nc1nn(CCN2CCC(F)(F)CC2)c2ccc(F)cc12 | inactive
14 | Cc1ccc(NS(=O)(=O)c2ccc3c(c2)N(C)C(=O)CO3)cc1C | inactive
15 | CC12CCC3C1C(c1c(cc(O)c(C(=O)c4ccccc4)c1O)O2)C3(C)C (stereo not given) | inactive
16 | Cc1ccccc1-c1ccc(=O)n(CC(=O)NCCc2ccccc2)n1 | inactive
17 | C/C=C(/C)C(=O)O[C@H]1C=C(CO)C(=O)[C@H](OC(=O)/C(C)=C/CO)[C@H]1C(C)C | inactive
18 | O=c1c2[nH]c3ccsc3c2cnn1Cc1ccccc1F | inactive
19 | Cc1nc(N2CCOCC2)c2nc(-c3ccccc3)n(CCN(C)C)c2n1 | inactive
20 | Cc1ccc(S(=O)(=O)Nc2cnccc2C(=O)Nc2nc(-c3ccccc3F)cs2)cc1 | inactive

Row | SMILES | Potency
21 | Cc1ccc(OCCn2c(CCN(C)C(=O)C3CCCCC3)nc3ccccc32)cc1 | inactive
22 | O=[N+]([O-])c1nccn1CO[C@@H](CO)[C@H](O)CO | inactive
23 | COc1ccc(C2c3c(ncn(CCCc4ccccc4)c3=N)Oc3ccc4ccccc4c32)cc1OC (stereo not given) | inactive
24 | O=C(OCC#CCSc1nnc(-c2ccc3ccccc3c2)o1)c1ccsc1 | inactive
25 | Cc1ccc(S(=O)(=O)Nc2cnccc2C(=O)Nc2ccc(C#N)cc2)cc1 | inactive
26 | Cc1ccc([S+](=O)([O-])n2cc(Cc3ccc(-c4ccccc4)cc3)c3ccccc32)cc1 | inactive
27 | C[C@@H]1CN(S(=O)(=O)c2c(F)cccc2F)CCN1S(=O)(=O)c1ccc2c(c1)OCCO2 | inactive
28 | COc1ccc(C2Nc3ccccc3C(=O)N2Cc2ccco2)cc1COc1c(C(C)C)cccc1C(C)C (stereo not given) | inactive
29 | Cc1nc(NCc2ccccc2)c2nc(-c3ccccc3)n(CCCN3CCOCC3)c2n1 | inactive
30 | N=c1c2c(ccn1-c1ccccc1)Oc1ccc3ccccc3c1C2c1ccccc1 (stereo not given) | inactive
31 | COc1cccc(C(=O)Nc2ccc(-c3nc4ccccc4[nH]3)cc2)c1 | inactive
32 | CC(C)(C)OC(=O)Cc1nnc(-c2cc3ccccc3[nH]2)s1 | inactive
33 | COC(=O)C1=CO[C@@H](O[C@@H]2O[C@H](CO)[C@@H](O)[C@H](O)[C@H]2O)C2C1C(=O)C[C@H]2C (stereo not given in full) | inactive
34 | N#CN1CCC(NC(=O)c2ccc(F)cc2)CC1 | inactive
35 | O=C(OCC#CCSc1nnc(-c2cccc3ccccc23)o1)c1ccccc1F | inactive
36 | FC(F)(F)c1ccccc1-c1nc(NCc2cccc3ccccc23)c2ccccc2n1 | inactive
37 | Cc1cc(CNc2ncnc3ccc(-c4ccc5c(c4)OCO5)cc23)c(C)o1 | inactive
38 | O=S(=O)(NCCCNS(=O)(=O)c1c(F)cccc1F)c1ccc2c(c1)OCCO2 | inactive
39 | C[n+]1cc(C(O)(c2ccccc2)c2ccccc2)n2ccccc21 | inactive
40 | CCCCN(C)C(=O)Cn1nc(-c2cccc(C)c2)ccc1=O | inactive
